Data on 16 compounds can be found in article PMC5540273 (PLoS ONE, 2017).

What all share (settings): concentration: 1 μM,replicates: in singlicate; n = 1
The test system of assay [1] is T1, MEK5.
T1 construct: gene MAP2K5

Assay [2] deals with T2, MEK6.
T2 construct: gene MAP2K6

In assay [3] the test system is MELK.
Assay [4] deals with MERTK.
Assay [5] relates to MET.
Assay [6] concerns T3, MINK.
T3 construct: gene MINK1

The subject of assay [7] is MKK7.
The test system of assay [8] is MKNK1.
Assay [9] concerns MKNK2.
Assay [10] relates to T4, MLCK.
T4 construct: gene MYLK3
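Further: KINOMEscan kinase panel screen.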

Turning to `Cc1ccn2nc(-c3ccc(F)cc3)c(-c3ccncc3)c2c1.Cl` [GW457859], the “%Inh” value in [1] is on record as 7%; in assay [2], 2%; in assay [3] it was 7%; in assay [4], 24%; in assay [5], 0%; in assay [6], 67%. The “%Inh” value in assay [7] was determined as 0%; in assay [8] it was 6%; in assay [9], 0%; in assay [10], 2%.

Take `COc1cc2c(Nc3ccc(NC(=O)c4ccccc4)cc3)ncnc2cc1OCCCN1CCOCC1` [GSK301329]: the “%Inh” value stood at 99.9% in [1]; 0% in assay [2]; 4% in assay [3]; 65% in assay [4]; 50% in assay [5]; 17% in assay [6]. For the same compound, the “%Inh” value in assay [7] worked out at 0%; in [8], 0%; in assay [9] it was 18%; in assay [10], 0%.

For the compound `Cl.Nc1n[nH]c2cc(-c3ccccn3)ccc12` [GSK2189892], the “%Inh” value in assay [1] came out at 45%; in assay [2], 0%; in assay [3], 2%; in assay [4] it was 0%; in assay [5], 0%; in [6], 0%. The “%Inh” value in assay [7] came to 0%; in assay [8], 0%; in assay [9], 32%; in assay [10] it was 0%.

For `COc1cccc(OC)c1C(=O)Nc1cccc(-c2nn3ccccc3c2-c2ccnc(Nc3cccc(F)c3)n2)c1` [GSK361065], the “%Inh” value in assay [1] came to 93.2%; in assay [2] it was 3%; in assay [3], 0%; in [4] it was 50%; in assay [5], 34%; in [6], 0%. In addition, the “%Inh” value is listed as 0% in [7], 0% in assay [8], 0% in assay [9] and 2% in assay [10].

As to `Cn1ccc2ncnc(Oc3ccc(NC(=O)Nc4cc(C(C)(C)C)on4)c(Cl)c3)c21`, the “%Inh” value in assay [1] worked out at 71%; in assay [2], 7%; in assay [3], 20%; in assay [4] it was 94.8%; in assay [5], 48%; in [6], 91.6%. In addition, the “%Inh” value came to 0% in [7], 3% in assay [8], 90% in assay [9] and 7% in [10].

Turning to `C[C@@H](Oc1cc(-n2cnc3cc(-c4cnn(C)c4)ccc32)sc1C(N)=O)c1ccccc1Cl` [GSK580432], the “%Inh” value in assay [1] amounted to 42%; in [2], 15%; in [3], 15%; in assay [4], 100%; in [5], 69%; in assay [6] it was 40%. Moreover, the “%Inh” value in assay [7] is 0%; in assay [8], 2%; in assay [9] it was 20%; in [10], 10%.

`Cn1ccc2ncnc(Oc3ccc(NC(=O)Nc4cccc(C(F)(F)F)c4)c(Cl)c3)c21`: the “%Inh” value is on record as 30% in [1]; 30% in [2]; 0% in assay [3]; 85% in assay [4]; 17% in assay [5]; 4% in assay [6]. Besides, the “%Inh” value in [7] worked out at 32%; in assay [8], 16%; in assay [9], 19%; in [10], 12%.

As for `Cn1ccc2ncnc(Oc3ccc(NC(=O)Nc4cccc(C(F)(F)F)c4)c(F)c3)c21`, the “%Inh” value in assay [1] amounted to 35%; in assay [2], 0%; in assay [3] it was 10%; in assay [4], 98%; in assay [5], 50%; in assay [6] it was 0%. Further, the “%Inh” value in assay [7] is 0%; in assay [8], 18%; in assay [9], 89%; in assay [10] it was 0%.

For the compound `Nc1nccc(-c2ccc3c(N)n[nH]c3c2)n1` [GSK1034945], the “%Inh” value stood at 38% in [1]; 0% in [2]; 24% in assay [3]; 16% in assay [4]; 0% in assay [5]; 47% in assay [6]. In addition, the “%Inh” value in [7] worked out at 0%; in [8], 11%; in assay [9], 86%; in assay [10], 96.1%.

Take `O=C(NCC1CC1)c1ccc(-c2cc(C(=O)NC3CC3)ccc2F)cc1` [GW810445]: the “%Inh” value is 0% in assay [1]; 5% in assay [2]; 17% in [3]; 0% in assay [4]; 0% in assay [5]; 0% in assay [6]. The “%Inh” value is 8% in assay [7], 3% in assay [8], 0% in assay [9] and 0% in assay [10].

For the compound `Cn1cc(-c2cccc3c(N)c(C(N)=O)nnc23)cn1`, the “%Inh” value in assay [1] was 41%; in assay [2], 0%; in [3], 16%; in [4], 0%; in assay [5], 3%; in assay [6], 29%. Further, the “%Inh” value in [7] was found to be 13%; in [8], 5%; in assay [9], 29%; in assay [10], 0%.

As to `CN1CCN(CCCNc2nccc(-c3c(-c4ccc(F)cc4)nn4cc(C(N)=O)ccc34)n2)CC1` [GW622475], the “%Inh” value stood at 42% in assay [1]; 0% in assay [2]; 91.9% in assay [3]; 49% in assay [4]; 32% in assay [5]; 71% in assay [6]. Besides, the “%Inh” value in assay [7] is 0%; in [8], 10%; in [9] it was 0%; in assay [10], 0%.

Turning to `Cn1ccc2ncnc(Oc3ccc(NC(=O)Nc4ccnc(C(F)(F)F)c4)c(Cl)c3)c21`, the “%Inh” value in [1] turned out to be 9%; in assay [2], 0%; in assay [3] it was 0%; in [4] it was 23%; in assay [5], 2%; in [6], 0%. Also, the “%Inh” value in assay [7], in [8], in [9] and in assay [10] was 0% throughout.

On to `CC(C(=O)NC1CCN(c2ccnc(Nc3ccc(F)cc3)n2)C1)c1ccc(Cl)cc1` (stereo not shown) [GSK1379713], for which the “%Inh” value is reported as 7% in assay [1]; 0% in [2]; 0% in assay [3]; 0% in [4]; 0% in assay [5]; 0% in assay [6]. For the same compound, the “%Inh” value in assay [7] is listed as 0%; in assay [8], 5%; in assay [9], 0%; in assay [10] it was 0%.

Consider `Cn1ccc2ncnc(Oc3ccc(NC(=O)Nc4cncc(C(F)(F)F)c4)c(Cl)c3)c21`, for which the “%Inh” value in [1] is 22%; in assay [2], 0%; in [3], 0%; in assay [4] it was 81%; in assay [5], 12%; in assay [6], 0%. Besides, the “%Inh” value in [7], in [8], in assay [9] and in assay [10] was 0% each time.

With `CCN1CCN(CCCC(=O)Nc2n[nH]c3nc(-c4ccc(O)cc4)c(Br)cc23)CC1` [SB-731579], the “%Inh” value in [1] stood at 42%; in [2], 0%; in assay [3], 0%; in assay [4] it was 2%; in [5], 0%; in [6] it was 0%. In addition, the “%Inh” value came to 0% in assay [7], 46% in assay [8], 46% in assay [9] and 39% in assay [10].
